# The whole screen tested about 310,000 compounds, of which about 14,000 (4.5%) showed an effect of 50% or more. The effect is printed as a negative number. Shown is part of a subset that was picked to be rich in strong results.
# Target: human ether-à-go-go-related gene (hERG) potassium channel (human, UniProt Q12809)
# Test: primary screen, population patch clamp on CHO cells stably expressing hERG; higher = less effect of the substance
# 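Further: peak tail current of the secondary pulse compared with the same well before compound.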
# human ether-à-go-go-related gene (hERG) potassium channel, sequence (Q12809 whole entry, looked up): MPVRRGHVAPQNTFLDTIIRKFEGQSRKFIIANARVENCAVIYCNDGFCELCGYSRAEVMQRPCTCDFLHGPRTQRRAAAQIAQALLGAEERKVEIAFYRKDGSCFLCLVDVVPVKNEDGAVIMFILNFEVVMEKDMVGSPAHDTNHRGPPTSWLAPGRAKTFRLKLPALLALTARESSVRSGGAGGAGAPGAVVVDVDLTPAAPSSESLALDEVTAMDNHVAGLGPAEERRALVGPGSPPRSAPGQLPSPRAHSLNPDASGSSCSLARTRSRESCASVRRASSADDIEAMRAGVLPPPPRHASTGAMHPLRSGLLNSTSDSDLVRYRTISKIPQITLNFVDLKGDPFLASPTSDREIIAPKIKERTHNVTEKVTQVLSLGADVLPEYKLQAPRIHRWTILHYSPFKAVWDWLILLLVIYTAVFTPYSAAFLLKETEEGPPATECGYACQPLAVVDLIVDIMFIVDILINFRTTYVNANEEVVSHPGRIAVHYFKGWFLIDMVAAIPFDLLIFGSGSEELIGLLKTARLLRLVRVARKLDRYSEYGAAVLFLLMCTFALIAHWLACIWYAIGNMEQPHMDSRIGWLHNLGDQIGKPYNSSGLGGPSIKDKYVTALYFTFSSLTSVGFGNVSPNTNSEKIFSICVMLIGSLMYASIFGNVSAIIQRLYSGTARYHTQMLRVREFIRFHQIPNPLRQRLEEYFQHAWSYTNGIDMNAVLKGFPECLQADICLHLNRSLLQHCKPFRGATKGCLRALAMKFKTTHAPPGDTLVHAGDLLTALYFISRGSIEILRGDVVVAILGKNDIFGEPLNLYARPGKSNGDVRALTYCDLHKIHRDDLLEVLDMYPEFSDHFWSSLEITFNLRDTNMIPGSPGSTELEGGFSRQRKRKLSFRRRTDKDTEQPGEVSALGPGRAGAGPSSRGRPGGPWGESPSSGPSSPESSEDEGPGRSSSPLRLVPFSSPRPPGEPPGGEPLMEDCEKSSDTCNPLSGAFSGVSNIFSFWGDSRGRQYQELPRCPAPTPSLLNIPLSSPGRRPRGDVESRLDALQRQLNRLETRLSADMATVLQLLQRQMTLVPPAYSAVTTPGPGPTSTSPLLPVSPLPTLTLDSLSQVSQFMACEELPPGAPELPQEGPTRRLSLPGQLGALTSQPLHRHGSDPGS
row,Structure (SMILES),"hERG current change (%, negative = inhibition) at 10uM [%]"
1,COc1ccc(CN(C)C(=O)c2oc3ccccc3c2CSC)cc1F,14.4
2,Cc1nc2scc(C)n2c(=O)c1S(=O)(=O)N1CCN(c2ccc([N+](=O)[O-])cc2)CC1,-12
3,Cc1ccc(NS(=O)(=O)c2ccc3[nH]c(=O)[nH]c3c2)cc1,21
4,C/C(=N\NC(=O)CNC(=O)C1COc2ccccc2O1)c1ccc(Cl)cc1 (centres unmarked),-17.6
5,O=C(c1nc2ccc(Cl)cn2c1CN1CCCC1)N1CCc2ccccc2C1,-10.6
6,N#CC(C#N)=C1C=CC=CN1/C(=C\c1ccco1)C(=O)c1ccc(Br)cc1,-46.5
7,Cc1cc(C(=O)NC2CCN(Cc3ccccc3)CC2)n[nH]1,-19.8
8,COc1ccccc1NC(=O)CCCN1C(=O)C2CC=CCC2C1=O (centres unmarked),11.1
9,O=C(COc1ccc2oc(-c3ccccc3)cc(=O)c2c1)Nc1ccccc1,-2.43
10,CCCCN(C)C(=O)c1oc2ccc(S(=O)(=O)N3CCCCCC3)cc2c1C,-15.9
11,CCn1cc(C(=O)N2CCN(c3ccc(F)cc3)CC2)c2cc(OC)c(OC)cc2c1=O,-69.5
12,CCOc1ccc(OCC(O)CNC2CCN(Cc3ccccc3)CC2)cc1.O=C(O)C(=O)O (centres unmarked),-62.8
13,Clc1ccc(-c2c[n+]3c(n2-c2ccccc2)SCC3)cc1.[Cl-],-62.7
14,CCOc1ccccc1-c1noc(CCC(=O)Nc2cccnc2)n1,9.94
15,Cc1nonc1NC(=O)CSc1nnc(-c2ccoc2C)n1CC(C)C,-17.1
16,CSc1nc(-c2ccccc2)nc2c1COC(C)(C)C2,5.03
17,COc1ccc(OC)c(CNc2ccc3c(c2)CCC3)c1,20.4
18,O=S(=O)(c1ccc(F)cc1)N1CCN(C(=S)NCc2ccccc2)CC1,13.8
19,O=C(NCCc1c[nH]c2ccccc12)c1c(Cl)nc2sccn12,15.4
20,C=CCC1NS(=O)(=O)OC2CCCC12 (centres unmarked),10.6
21,COc1ccc(Nc2nc(-c3ccccc3F)nc3ccccc23)cc1OC,0.695
22,CC1=C/C(=N\NC(=O)c2ccc(O)cc2)CC1,20.8
23,Cc1ccc(C2(C)NC(=O)N(CC(=O)NNC(=O)c3ccoc3C)C2=O)cc1 (centres unmarked),26.6

row,Structure (SMILES),"hERG current change (%, negative = inhibition) at 10uM [%]"
1,COc1ccc(CNCc2c(C(=O)N(C)C)nc3ccc(Cl)cn23)c(OC)c1,-11.1
2,CCOC(=O)Cn1c(=O)oc2cc(S(=O)(=O)Nc3cc(OCC)ccc3OCC)ccc21,-42.3
3,CC1CN(c2ccc([N+](=O)[O-])cc2F)CCN1C(=O)c1ccco1 (centres unmarked),-62
4,CCOc1cc(/C=C/C(=O)N(CC)CC(=O)NCc2cccs2)cc(Cl)c1OC,-27.7
5,COc1cc(OC)c(C(=O)Nc2cccc(C(C)=O)c2)cc1OC,-9.08
6,O=C(Nc1ccccc1F)C1CCCN(S(=O)(=O)c2ccccc2)C1 (centres unmarked),-10.3
7,COCCn1c(Cc2ccccc2)nnc1SCc1ccc([N+](=O)[O-])cc1,-55
8,N#CC(c1ccc(Cl)nn1)c1c(F)cccc1Cl (centres unmarked),9.59
9,CC(CCc1ccccc1)NCC(O)COc1ccccc1 (centres unmarked),-73.4
10,CCCCCCCOC(=O)C1=C(C)Nc2ncnn2C1c1cccs1 (centres unmarked),-0.122
11,CCN1C(=O)N[C@@H](c2ccccc2)C(C(=O)OC)=C1C,-1.67
12,COC(=O)CC1SC(=O)NC1=Nc1ccc(OC)cc1 (centres unmarked),1.66
13,CCCC(=O)NC(=S)Nc1sc2c(c1C(N)=O)CCC2,11.7
14,Nc1nc(CSC(=S)N2CCOCC2)nc(Nc2ccc(F)cc2)n1,7.31
15,Cc1cc(C(=O)N2CCN(c3ccc([N+](=O)[O-])cc3)CC2)c(C)o1,-73.5
16,CN(C)/C=C(\C(=O)c1ccc(F)cc1F)c1nnnn1-c1ccccc1,21.1
17,CCOC(=O)c1n[nH]n(-c2cc(Cl)cc(Cl)c2)c1=O,25.7
18,O=C(COC(=O)C1CCN(S(=O)(=O)c2cccc3cccnc23)CC1)c1ccc([N+](=O)[O-])cc1,13.1
19,CN(CC(=O)N1CCCc2c1c(=O)oc1ccc(O)cc21)Cc1ccccc1,-67.4
20,CCN[C@H]1CN(CCCOC)S(=O)(=O)c2sc(S(N)(=O)=O)cc21,2.51
21,CCNC(=O)c1ccc2c(c1)C1C3CCC(C3)C1C(c1ccccc1)N2 (centres unmarked),-5.8
22,COC(=O)c1ccc(C(=O)OC)c(NC(=O)C2CC2)c1,-68.9
23,COC(=O)[C@@H]1[C@H]2C[C@H]3c4[nH]c5ccccc5c4CCN3C[C@@H]2CC[C@@H]1O,-57.5

row,Structure (SMILES),"hERG current change (%, negative = inhibition) at 10uM [%]"
1,CN(CC(=O)Nc1ccc(S(N)(=O)=O)cc1)C1CCCCC1,-1.84
2,Fc1cccc(CSc2ccc3nnc(-c4ccccn4)n3n2)c1,-77.9
3,O=C(COc1ccc([N+](=O)[O-])cc1)Nc1ccc(N2CCN(C(=O)c3ccco3)CC2)cc1,6.27
4,CC(C)(C)C(=O)N1CCN(c2nc3ccc(Cl)cc3s2)CC1,-12.2
5,COc1ccc(Cl)cc1NC(=O)CNCC(c1ccccc1)N(C)C.O=C(O)C(=O)O (centres unmarked),-73.9
6,O=C(NCCc1ccccc1)/C(=N\O)c1ccccc1,7.7
7,Cc1ccc(-c2nn(C)c(=O)c3ccccc23)cc1S(=O)(=O)N1CCCC1,-40.6
8,Cc1cc(=O)oc2c(C(=O)/C=C\c3cccs3)c(O)ccc12,11.1
9,N#Cc1c(-c2ccccc2)c(-c2ccccc2)nn(CC(=O)NNC(=O)Nc2ccc(Cl)c(Cl)c2)c1=O,-1.35
10,Cc1nc2nc(-c3ccc(Cl)cc3)nn2c(C)c1Cl,8.82
11,OCC1(Cc2ccccc2)CCN(Cc2cnn(-c3ccccc3F)c2)CC1,-41.9
12,CCCN(c1ccccc1C(=O)O)S(=O)(=O)c1ccc2c(c1)n(C)c(=O)n2C,19.8
13,Cc1ccc(-c2ccc(C(=O)O)[nH]2)cc1,-19.1
14,O=C(NCCc1ccc(Cl)cc1)c1nnc(Cc2ccc(Cl)cc2)o1,10.1
15,Cn1cc(CN2CCC(n3nccc3NC(=O)c3ccccc3Cl)CC2)c2ccccc21,-68.6
16,CN1CCN(CCCN2c3ccccc3Sc3ccc(S(=O)(=O)N(C)C)cc32)CC1.CS(=O)(=O)O,-57.4
17,CC(=O)Nc1cccc(C(=O)/C=C/c2ccc(F)cc2)c1,-31.1
18,CCOP(=O)(c1ccccc1)C1(O)CCCCC1 (centres unmarked),-1.86
19,COC(=O)c1sc(S(=O)(=O)NCc2cccs2)c(C(=O)OC)c1C,-19.1
20,COCc1cc(=O)n2[nH]c(-c3cccc(Br)c3)cc2n1,-24.2
21,CCOC(=O)C1C(C)N=C2SCC(=O)N2C1c1cccc(Br)c1 (centres unmarked),-12.6
22,CC1(C)CC2CC(C)(CN2CC(O)c2ccccc2)C1.O=C(O)C(=O)O (centres unmarked),-42.5
23,Cc1ccc(S(=O)(=O)N2CCCCC2)cc1NC(=O)COC(=O)CNC(=O)c1cc(Cl)cc([N+](=O)[O-])c1,-51.4

row,Structure (SMILES),"hERG current change (%, negative = inhibition) at 10uM [%]"
1,CC(=O)c1ccc(Nc2ccc(-c3ccccc3C)nn2)cc1,-17.5
2,CCN(CC)C(=O)CSc1nc2c(sc(=S)n2-c2ccccc2OC)c(=O)n1-c1ccccc1,-4.22
3,Cc1cc(C[n+]2ccsc2N)c2ncccc2c1.[Br-],-48.2
4,Cc1ccccc1CNC(=O)CC1C(=O)NCCN1CC1CCCCC1 (centres unmarked),6.33
5,O=C(Nc1ccccc1)Nc1ccccc1-n1ccnc1,-18.2
6,O=C(Nc1cccc(C(=O)O)c1)/C(=C\c1ccccc1Cl)NC(=O)c1ccco1,6.89
7,CC(=O)Nc1ccc(/C=C/C(=O)c2ccc3c(c2)OCCO3)cc1,-0.901
8,CC(CC(=O)N(C)CC(=O)Nc1ccc(N2CCOCC2)cc1)c1ccccc1 (centres unmarked),-13.3
9,CCOC(=O)N1CCN(Cc2nc3cc([N+](=O)[O-])ccc3n2CC)CC1,-51.9
10,CCc1ccc(CN(C)C(=O)C2CCC(=O)N(CCc3ccc(OC)cc3)C2)nc1 (centres unmarked),-79.9
11,O=C(COc1ccc(Br)cc1)NCc1ccccn1,-8.53
12,CC(CCN1CCOCC1)c1ccccc1 (centres unmarked),21.9
13,CCOC(=O)c1cc(CC)sc1NC(=O)C1CC1,-7.16
14,O=C(OC1CCCCC1=O)c1ccc(S(=O)(=O)Nc2ccccc2)cc1 (centres unmarked),0.644
15,O=C(c1ccc(F)cc1)N1CCN(S(=O)(=O)c2ccc(Br)cc2)CC1,-5.63
16,COc1cccc(NC(=O)N2CCC(C(N)=O)(N3CCCCC3)CC2)c1,6.17
17,Cc1nonc1OCCNc1ccc([N+](=O)[O-])c2cccnc12,-18
18,Cl.O=C(NN1CCN(Cc2ccccc2Cl)CC1)c1ccc(Cl)cc1,-10.6
19,Cn1c(OCc2cccnc2)nc2c1c(=O)n(Cc1ccc(Cl)cc1)c(=O)n2C,-51.1
20,O=C(CCCc1nc(-c2ccc(Cl)cc2)no1)Nc1cccnc1,-24.6

# From publication PMC4336329 (PLoS ONE, 2015)
